Compound activity as filed in PubChem.
Compounds with a hit are over-represented: about 19% of the library has one in this group of screens.
IL-1B inflam inh = qHTS for Inhibitors of Inflammasome Signaling: IL-1-beta AlphaLISA Primary Screen. 360,000 compounds, 4.7% hits. activity change, % at 57.5 µM. THP-1 LPS/ATP IL-1B secretion, AlphaLISA, 16 h; active compounds read low; in the data active means activity change below about -50%; inconclusive means mostly about -30% to -49%
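Secreted IL-1B measured by AlphaLISA bead assay after 16 h compound exposure of THP-1 cells; compounds (final up to 57.5 uM) added 1 h before LPS (250 ng/mL) and ATP (1.25 mM) stimulation; lower signal means less secretion.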
DT40 TDP1 CPT = qHTS for Inhibitors of human tyrosyl-DNA phosphodiesterase 1 (TDP1): qHTS in cells in presence of CPT | Potency, µM (doses to about 46.2 µM), without a hit: top-dose activity change, negative = growth inhibition, most hits filed as inhibitors | AID 686979, 2013 | 420,000 compounds, 12% hits | chicken DT40 Tdp1-/-;hTDP1 cells + 20 nM CPT, ATP luminescence, 48 h; further: potency means the concentration at half of the fitted maximal effect; nearly all actives have a fitted effect of over 55% in size
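Cell growth measured by CellTiter-Glo luminescence after a minimum 48 h, 37 C compound exposure with 20 nM CPT in Tdp1-knockout DT40 cells stably expressing hTDP1, seeded 400/well; qHTS titration format.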
HT1080-NT tox = qHTS for induction of synthetic lethality in tumor cells producing 2HG: qHTS for the HT-1080-NT fibrosarcoma cell line | HT-1080-NT fibrosarcoma viability, CellTiter-Glo ATP luminescence, 48 h | Potency, µM (top dose mostly 46.1 µM), inactives show at the top dose activity, negative = less viability, actives largely listed as cytotoxic | 360,000 compounds, 1.6% hits | AID 686970, 2013;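 further: NT is the 2HG producing partner of a matched IDH1 knockdown line; potency means the concentration at half of the fitted maximal effect; 0% = DMSO-treated cells and -100% = media-only wells without cells; nearly all actives have a fitted effect of over 55% in size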
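Luminescent CellTiter-Glo readout after 48 hours of compound exposure at 37 degrees C defined viability of HT-1080-NT cells. Activity was normalized to DMSO wells and cell-free media wells; concentration-response curves were fitted and assigned curve classes.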
DT40 TDP1 no CPT = qHTS for Inhibitors of human tyrosyl-DNA phosphodiesterase 1 (TDP1): qHTS in cells in absence of CPT. 420,000 compounds, 15% hits. Potency, µM (series often up to 46.2 µM), inactives show at the top dose activity change, negative = growth inhibition, usual class: inhibitors. AID 686978, 2013. DT40 Tdp1-/- hTDP1 cells, no CPT, ATP luminescence, 48 h; further: potency means the concentration at half of the fitted maximal effect; nearly all actives have a fitted effect of over 55% in size
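Chicken DT40 Tdp1-/- cells stably complemented with human TDP1 were seeded at 400 cells/well with DMSO in place of 20 nM camptothecin. After compound pinning, cells grew at least 48 hr at 37 °C; viability read by CellTiter-Glo luminescence.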
HT1080 IDH1KD tx = qHTS for induction of synthetic lethality in tumor cells producing 2HG: qHTS for the HT-1080-IDH1KD cell line. HT-1080 IDH1 knockdown viability, ATP luminescence, 48 h. Potency, µM (top dose mostly 46.1 µM), for inactives: at the top dose activity, negative = toxicity, actives largely listed as cytotoxic. 360,000 compounds, 2% hits;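 further: potency means the concentration at half of the fitted maximal effect; 0% = DMSO wells and -100% = cell-free medium wells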
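Knockdown cells (IDH1KD HT-1080) received compounds 2 h after plating at 750 cells/well and were kept 48 h at 37 °C in 5% FBS RPMI. A CellTiter-Glo luminescence read gave % activity for curve fitting.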
ELG1 repair inh = qHTS screen for small molecules that inhibit ELG1-dependent DNA repair in human embryonic kidney (HEK293T) cells expressing luciferase-tagged ELG1; HEK293T ELG1-luciferase reporter, luminescence, 16 h; DNA damage induced by 5-fluorouridine; Potency, µM (series often up to 46.1 µM), for the others: at the top dose activity change, negative = inhibition, hits mostly inhibitors; 330,000 compounds, 2.3% hits; further: potency means the concentration at half of the fitted maximal effect; nearly all actives have a fitted effect of over 55% in size
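DMSO vehicle served as the neutral condition. Each well held 2,000 cells given 5-fluorouridine plus compound; after 16 hr at 37 °C/5% CO2, ONE-Glo was added and luciferase measured 30 min later.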
The depositor's hits bear a star; ? = inconclusive; nt = not tested or not shown; [ ] = remark or other dose. Unless noted, the call rests on the fitted dose curve; in most records, active means well fitted curve in the direction sought with a large enough effect; inconclusive means small, poorly fitted or top-dose-only effect, or another doubt; inactive means no such curve, though single readings can be large; an effect the other way counts as inactive or inconclusive. Unless noted, on the % scale 0 is the no-effect control and ±100 the full control effect.

SMILES	IL-1B inflam inh	DT40 TDP1 CPT	HT1080-NT tox	DT40 TDP1 no CPT	HT1080 IDH1KD tx	ELG1 repair inh
Cc1cccnc1NC(=O)c1ccc(OCC2CCCO2)cc1 (centres undefined)	-11.9	-4.8%	4.1%	9.1%	3.6%	?
NS(=O)(=O)c1ccc(CCNS(=O)(=O)Cc2ccc(Cl)cc2)cc1	19.0	5.4%	1.6%	-26.8%	1.7%	-3.0%
OCCNCc1c(OCc2ccc(Cl)cc2)ccc2ccccc12	nt	18.4µM*	23.1µM*	23.1µM*	?	-21.0%
c1ccc(CN2CCC(Nc3nc(-c4cccs4)nc4ccccc34)CC2)cc1	-64.2*	8.2µM*	?	18.4µM*	?	?
CC(=O)c1cccc(NC(=O)C2CCN(S(=O)(=O)c3ccc4[nH]c(=O)ccc4c3)CC2)c1	nt	7.5%	nt	16.4%	nt	nt
CCOC(=O)c1c(-c2ccccc2)nnn1-c1nc(OCC)nc(N2CCCCC2)n1	-20.9	18.4µM*	?	?	?	?
Cc1occc1C(=O)N1CCCC(N2CCN(c3cccc(C(F)(F)F)c3)CC2)C1 (centres undefined)	-7.0	20.6µM*	-25.7%	13µM*	-19.2%	-13.3%
O=C(c1cc(C2CC2)nn1-c1ccccc1)N1CCN(c2ccccc2O)CC1	?	?	12.3%	16.4µM*	19.3%	0.0%
Cc1ccc(NC(=O)c2ccc(C(=O)c3ccccc3)cc2)nc1	-13.8	18.4µM*	?	?	?	?
COc1cccc(NC(=O)N2CCCC2C(=O)Nc2cc(C)ccc2OC)c1 (centres undefined)	15.3	2.4%	4.5%	1.4%	3.6%	-0.6%
CC1CCCC(C)N1/N=C/c1ccc(C(=O)O)cc1 (centres undefined)	5.5	-5.5%	-4.5%	?	16.5%	4.0%
Cc1ccc(/C=C/C(=O)c2ccc(C)cc2)cc1	?	-25.9%	8.9%	?	7.1%	?
COc1cccc(N(CC(=O)NC2CCCCC2)C(=O)c2snc(C(N)=O)c2N)c1	-60.9*	9.6%	1.9%	-25.9%	-3.0%	23.0%
COc1ccc(S(=O)(=O)N2CCCCC2)cc1N(C)S(=O)(=O)c1ccccc1	23.1	?	0.5%	?	-5.0%	0.0%
COc1ccc(/C=N/NC(=S)NCCc2ccccc2)cc1	24.3	18.4µM*	-15.0%	25.9µM*	-6.0%	-26.9%
CNc1ncnc2c1ncn2-c1ccccc1	-6.6	?	-0.1%	?	-9.9%	nt
COCCCNC(=O)CN(c1cc(OC)ccc1OC)S(=O)(=O)c1ccccc1	7.4	0.2%	7.5%	-8.7%	16.0%	8.7%
CNC(=O)c1nnsc1S(=O)(=O)c1ccc(Cl)cc1	-98.1*	0.731µM*	?	1.46µM*	2.91µM*	?
COCCn1c(C)cc(C(=O)CSc2nc(C)c(C)c(C)n2)c1C	-6.4	29.1µM*	8.1%	23.1µM*	10.2%	?
CCOC(=O)C1=C(C)NC(C)=C(C(=O)OCC)C1C(=O)OCC(=O)NCc1ccccc1OC	?	?	2.4%	?	-2.9%	11.6µM*
Cc1ccc(NC(=O)Cn2c(=O)oc3ccccc32)c(C)c1	-12.4	0.2%	19.9%	13µM*	-2.2%	2.7%
O=C(Nc1ccccc1Br)c1cnn2c1NC(=C1CC1)C=C2C(F)F	nt	-5.3%	2.0%	?	24.6%	nt
O=C1C(Cc2ccccc2)Nc2ncnc(N3CCc4ccccc4C3)c2N1Cc1ccccc1 (centres undefined)	5.0	?	-19.4%	16.4µM*	-10.4%	5.6%
O=C(C[C@H]1C/C=C/CC[C@@H](Cc2ccc(F)cc2)C(=O)OC[C@H](c2ccccc2)NC1=O)NCCO	26.1	-14.5%	0.0%	-21.4%	0.0%	-3.4%
O=C(c1cc([N+](=O)[O-])ccc1Cl)N1CCN(Cc2ccccc2)CC1	-53.1*	-10.0%	1.3%	-9.0%	-3.8%	-6.5%
SMILES	IL-1B inflam inh	DT40 TDP1 CPT	HT1080-NT tox	DT40 TDP1 no CPT	HT1080 IDH1KD tx	ELG1 repair inh
Cc1ccc(/C=C2\CC(C)CC3=C2NC(=S)NC3c2ccc(C)cc2)cc1 (centres undefined)	-29.2	?	?	14.6µM*	-27.1%	-0.8%
COc1ccc(NC(=O)CSc2nncs2)cc1S(=O)(=O)N1CCCCC1	-9.9	-20.3%	3.5%	5.2%	-4.4%	-8.9%
COc1ccc(C2=NN(CC(=O)NCC(OC)OC)C(=O)CC2)cc1	6.4	-1.9%	5.4%	-7.2%	4.5%	10.9%
COc1ccc(-n2nc(C(=O)NCC(=O)NCc3ccc(F)cc3)c3ccccc3c2=O)cc1	-7.9	-25.6%	-22.2%	18.4µM*	-3.5%	16.4µM*
C[N+]1(C)CCN(CC(O)(c2ccccc2)C2CCCCC2)CC1 (centres undefined)	nt	2.2%	nt	-14.7%	nt	nt
COc1cc(S(=O)(=O)NCC(c2ccco2)N2CCCCC2)ccc1NC(C)=O (centres undefined)	3.4	6.2%	-4.2%	1.3%	3.6%	17.0%
COCC(=O)Nc1cc(C(=O)N2CC3CC4CC(C3)CC2C4)c2c(c1)nc(-c1ccncc1)n2C	nt	0.8%[9.04 µM]	nt	?	nt	nt
COc1cccc(N2CCN(C(=O)C3CCN(S(=O)(=O)c4ccc5c(c4)CC(C)N5C(C)=O)CC3)CC2)c1 (centres undefined)	10.5	?	-19.0%	?	-1.3%	?
CCOc1ccc(C2Nc3ccccc3-c3nnc(SCc4ccccc4)nc3O2)cc1OC (centres undefined)	nt	18.4µM*	nt	?	nt	nt
Cc1oc(-c2ccccc2F)nc1CS(=O)(=O)CC(=O)NC1CCCC(C)C1C (centres undefined)	-8.8	-24.2%	-1.1%	?	-16.8%	-2.8%
COc1ccc(-c2cc(OC(=O)c3ccc(F)cc3)c3c(C)oc(C)c3c(=O)c2)cc1	nt	nt	nt	nt	nt	-12.2%
Cc1nc2c(c(C)c1CCC(=O)Nc1ccc(F)cc1)c(=O)n(C)c(=O)n2C	nt	?	nt	13µM*	nt	nt
Cc1c(NC(=O)c2cc(-c3cccc(O)c3)on2)c(=O)n(-c2ccccc2)n1C	nt	-24.3%	nt	-13.0%	nt	nt
CC(C)(C#N)NC(=O)C1CCCN1S(=O)(=O)c1ccc2ccccc2c1 (centres undefined)	23.2	23.1µM*	?	?	?	0.3%
COc1ccc(NS(=O)(=O)c2cccc(C(=O)NCC(c3ccc(OC)cc3)N3CCCC3)c2)cc1 (centres undefined)	?	13µM*	?	?	?	-0.9%
